The whole screen tested about 91,000 compounds, of which about 310 (0.34%) were called active. No stated cut-off is given here; in the data, active means inhibition above about 80%; inactive means the rest. For the sample, actives were picked, then their nearest neighbours and some compounds at random.
target: Bifunctional epoxide hydrolase 2 (Homo sapiens) (UniProt P34913); assay: sEH enzyme activity blockers – biochemical, human sEH, primary screen (AID 707); conditions: recombinant human sEH enzymatic activity assay; at 2 µM; active compounds read high
Sequence (P34913 whole entry, looked up): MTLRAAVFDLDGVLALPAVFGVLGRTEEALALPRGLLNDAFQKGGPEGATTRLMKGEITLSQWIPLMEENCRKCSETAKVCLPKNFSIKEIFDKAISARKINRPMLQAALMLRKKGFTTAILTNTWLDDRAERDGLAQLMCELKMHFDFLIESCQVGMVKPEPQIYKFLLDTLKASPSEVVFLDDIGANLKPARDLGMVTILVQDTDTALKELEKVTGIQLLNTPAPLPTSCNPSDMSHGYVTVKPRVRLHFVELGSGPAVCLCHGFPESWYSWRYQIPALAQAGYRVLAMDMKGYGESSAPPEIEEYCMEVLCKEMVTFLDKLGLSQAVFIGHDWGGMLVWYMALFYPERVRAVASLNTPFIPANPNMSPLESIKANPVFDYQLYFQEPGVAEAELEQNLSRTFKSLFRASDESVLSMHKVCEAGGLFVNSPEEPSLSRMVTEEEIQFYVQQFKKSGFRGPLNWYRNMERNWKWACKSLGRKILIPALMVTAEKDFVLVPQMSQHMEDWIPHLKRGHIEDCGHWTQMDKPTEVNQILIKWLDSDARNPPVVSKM

SMILES | inhibition
COc1ccccc1CSc1nc2ccccc2[nH]1 | -2.6% (inactive)
NC(=O)N1CCCC1C(=O)Nc1ccc(Cl)c(Cl)c1 (stereo not drawn) | 6.3% (inactive)
COc1cccc(-c2nnc(SCCOc3ccc4c(C)cc(=O)oc4c3)o2)c1 | 12.2% (inactive)
COc1cnc(SCc2ccc(Cl)c(Cl)c2)nc1Cl | -5.2% (inactive)
Cc1[nH]n(-c2ccccc2)c(=O)c1CCOC(=O)c1ccc(C(F)(F)F)cc1 | 7.1% (inactive)
COc1ccccc1N(C)S(=O)(=O)c1ccc(C(=O)N2CCC(C(N)=O)CC2)cc1 | 12.9% (inactive)
CNS(=O)(=O)c1cnccc1N1CCN(c2cccc(C)c2)CC1 | 13.4% (inactive)
CC(C)c1ccc(/C=C/C(=O)NNC(=O)c2cccnc2)cc1 | -2.9% (inactive)
Cc1cc([N+](=O)[O-])c(NC2CCCCC2)c([N+](=O)[O-])c1 | -4.6% (inactive)
CC1=NN(C(=O)Cc2ccc(C)cc2)C(O)(c2cccnc2)C1 (stereo not drawn) | 3.6% (inactive)
CN(C)/C(CN1CCCCC1)=C1\N=C(c2ccccc2)OC1=O | 6.9% (inactive)
O=Cc1c(N2CCN(c3cccc(Cl)c3)CC2)nc2ccccn2c1=O | 1.4% (inactive)
Fc1ccccc1COc1ccccc1CNCc1ccncc1 | 5.2% (inactive)
Cc1ccc(OCC(=O)N/N=C/c2ccncc2)cc1 | -19.2% (inactive)
Cc1ccc(-c2csc(N(Cc3ccco3)C(=O)c3cccs3)n2)cc1 | -9.9% (inactive)
Cc1nc(Cl)c2oc3ccccc3c2n1 | 0.8% (inactive)
CCOc1ccc(C(=O)NC2CCN(S(=O)(=O)CC)CC2)cc1 | -0.5% (inactive)
O=C(CCCN1C(=O)c2cccc3cccc(c23)C1=O)N1CCN(Cc2ccc3c(c2)OCO3)CC1 | 5.9% (inactive)
COc1cccc(NC(=O)Cc2ccc(C)cc2)c1 | 1.6% (inactive)
Cc1ccc(-c2nc3ccccc3[nH]2)cc1NC(=O)c1sc2ccccc2c1Cl | 10.9% (inactive)
Cc1[nH]nc(-c2ccc(OCc3cnn(-c4ccccc4)c3)cc2O)c1Oc1ccc(Cl)cc1 | 11.4% (inactive)
O=c1cc(N2CCN(Cc3ccccc3)CC2)c(-c2ccccc2)n[nH]1 | 5.8% (inactive)
COc1ccc(C(=O)NCCc2ccc(S(N)(=O)=O)cc2)cc1OC | 6.9% (inactive)
Cc1cc(/C=C2/SC(=O)N(CC(=O)OC(C)C)C2=O)c(C)n1C | -9.2% (inactive)
Cc1ccc(C)c(NC(=O)C2Cc3ccccc3CN2C(=O)OCc2ccccc2)c1 (stereo not drawn) | -5.4% (inactive)

SMILES | inhibition
N#C/C(=C/c1ccc(Cl)cc1)NC(=O)c1ccccc1 | 3.7% (inactive)
O=C(NC1CCCCC1)c1cc([N+](=O)[O-])ccc1N1CCOCC1 | 2.6% (inactive)
COC(=O)CNC(=O)c1ccccc1[N+](=O)[O-] | -15.7% (inactive)
CN(C)c1ccc(NC(=S)N(CCc2ccccc2)C2CC(=O)N(c3c(Cl)cccc3Cl)C2=O)cc1 (stereo not drawn) | 7.8% (inactive)
COc1cc(C2C(C(=O)OCCC#N)=C(C)NC3=C2S(=O)(=O)c2ccccc23)cc(OC)c1OC (stereo not drawn) | 8.9% (inactive)
CCOC(=O)N1CCN(c2c(NCCCN3CCCC(C)C3)c(=O)c2=O)CC1 (stereo not drawn) | -4.6% (inactive)
C=CCOc1c2ccc(C(=O)N(CC)c3ccc(OC)cc3)cc2nn1C | 10.6% (inactive)
COc1ccc(CCNC(=S)NC(=O)/C=C/c2ccc(C)cc2)cc1OC | -0.9% (inactive)
O=C(ON=C1CCN(S(=O)(=O)c2ccccc2)CC1)c1ccc(Cl)cc1 | 2.3% (inactive)
CCCCNC(=O)CSc1nc2ccc(NC(=O)CSc3nnc(COc4ccccc4C)n3C)cc2s1 | 88.5% (active)
COC(=O)c1ccccc1OCC(=O)N1CCN(c2ccc(Cl)cc2)CC1 | 46.4% (inactive)
O=[N+]([O-])c1ccccc1NCc1ccc(Cl)cc1 | -1% (inactive)
c1ccc2c(C[n+]3csc4ccccc43)cccc2c1 | -9% (inactive)
O=C(c1cccc(F)c1)N1CCN(c2ccc([N+](=O)[O-])c(N3CCCCC3)c2)CC1 | 6.5% (inactive)
CC(C)NC(=O)NC(=O)COC(=O)c1ccc(NC(=O)CC#N)cc1 | -6% (inactive)
CNC(=S)NNC(=O)c1sccc1OCc1ccccc1 | -3.9% (inactive)
C/C(=N\NS(=O)(=O)c1cccc([N+](=O)[O-])c1)c1cc2ccccc2o1 | 7.3% (inactive)
Nc1nc(Br)c2ccccc2c1-c1ccc(F)cc1 | 4.8% (inactive)
COc1ccc(/C=C(/NC(=O)c2ccc(C)cc2)c2nc3ccccc3[nH]2)cc1OC | 1.8% (inactive)
O=C1c2ccccc2C(=O)c2c1cccc2N1CCN(CCO)CC1 | 5.4% (inactive)
O=C(CSc1ncnc2c1cnn2CCc1ccccc1)Nc1ccc(F)cc1 | 20.5% (inactive)
Cc1ccc(NC(=S)N/N=C2/CCCc3c(C)cc(C)cc32)cc1 | -9.1% (inactive)
c1ccc2c(CSCc3nc4ccccc4[nH]3)cccc2c1 | 10.5% (inactive)
CCC(=O)Nc1ccc(C(=O)Nc2cc(C)on2)cc1 | -8.6% (inactive)
O=C(Cc1ccc2c(c1)CCCC2)Nc1ccccc1Cl | 7.7% (inactive)

SMILES | inhibition
CSCc1cc(N2CCOCC2)nc(SCc2ccc(Cl)cc2Cl)n1 | -22.1% (inactive)
Cc1ccccc1OC/C(O)=C(\C#N)c1nc2ccccc2[nH]1 | -13.4% (inactive)
CCNC(=S)Nc1cccc(Cl)c1C | -0.5% (inactive)
O=[N+]([O-])c1ccc(NCCCN2CCOCC2)c(Cl)c1 | 19.3% (inactive)
O=C(/C=C/c1ccc(Cl)cc1Cl)NCc1ccco1 | 19.3% (inactive)
CCCCNC(=O)c1onc(CSc2cccc(OC)c2)c1C(=O)O | -10.5% (inactive)
O=C(COC(=O)c1ccccc1NC(=O)c1ccco1)Nc1ccc2c(c1)OC(F)(F)O2 | 28.3% (inactive)
Cc1ccccc1C(=O)N1CCC(C(=O)Nc2ccc(S(=O)(=O)N(C)C(C)C)cc2)CC1 | 83.8% (active)
CCCCNC(=O)CSc1nnc(-c2ccco2)n1C | -1.7% (inactive)
CC1CCCCN1CC(=O)NCc1ccc2c(c1)OCO2 (stereo not drawn) | 3.9% (inactive)
COc1cc(OC)c(/C=N/NC(=O)c2ccc([N+](=O)[O-])cc2)cc1Br | 35.2% (inactive)
Cc1ccc2nc(SCc3nnc(-c4ccccc4[N+](=O)[O-])o3)c(C#N)cc2c1 | 0.2% (inactive)
CCOc1ccc(NC(=O)Nc2ccc(N(C)C(C)=O)cc2)cc1 | 82.3% (active)
O=C(NCCCN1CCCCC1)c1ccc2c(c1)NC(=O)C(N1CCOCC1)S2 (stereo not drawn) | 10% (inactive)
Cc1cccc(NC(=O)Nc2cccc(Oc3c(F)c(F)c(F)c(F)c3F)c2)c1 | 80.6% (active)
CCOC(=O)Nc1ccc(S(=O)(=O)N(C)C(C)C)cc1 | 1.6% (inactive)
COc1cccc(/C=N/NC(=O)C(=O)N2CCCC2)c1 | -4.3% (inactive)
Cc1cccc(NC(=O)c2ccc(OCC(=O)NCc3ccccc3)cc2)c1C | 3.8% (inactive)
CCOC(=O)c1ccc(NC(=O)CSc2nnc(COc3ccccc3OC)n2C)cc1 | 9.6% (inactive)
COc1ccc(NC(=O)Nc2ccc3nsnc3c2)cc1 | 75.6% (inactive)
Cc1ccc(-c2nn(-c3ccccc3)cc2/C=N/NC(=O)c2ccc3c(c2)OCO3)cc1 | -6.2% (inactive)
O=C(CSc1ccc(/C=N/NC(=O)c2cccc(F)c2)o1)Nc1ccccc1 | 79% (inactive)
CC1(C)CC(=O)C(C=NCCN2CCN(C(=S)Nc3cccc(Cl)c3)CC2)=C(O)C1 | 13.9% (inactive)
COc1ccc2c(c1)SC(C)CC2=O (stereo not drawn) | -11.8% (inactive)
CC(CC(=O)Nc1cc(C(F)(F)F)ccc1Cl)c1ccccc1 (stereo not drawn) | 49.5% (inactive)

SMILES | inhibition
C=CCOC(=O)C1=C(C)NC(C)=C(C(=O)OCC=C)C1c1cccs1 | -5.1% (inactive)
O=C(/C=C\NCC(=O)c1ccccc1)c1ccccc1 | 2.3% (inactive)
COc1ccccc1OCCNc1cc(N2CCOCC2)ccc1[N+](=O)[O-] | -3.3% (inactive)
Cc1c(NC(=O)CCCOc2ccccc2)cccc1[N+](=O)[O-] | 11.7% (inactive)
N/C(=N\OC(=O)c1cc(-c2ccccc2)nc2ccccc12)c1ccncc1 | -2% (inactive)
CCOc1ccc(Nc2nc(Cc3nnc(SCC(=O)NC4CCCC4)n3C)cs2)cc1 | 10.9% (inactive)
C=CCNc1cnn(-c2ccc(C)cc2)c(=O)c1Cl | 1.9% (inactive)
C=CCNC(=O)c1sc(SC)cc1-c1ccc(Cl)cc1 | -13.7% (inactive)
Cn1c2ccccc2n2c(=O)c(=O)n(CC(=O)c3ccc(F)cc3)nc12 | -2% (inactive)
Cc1ccccc1CSCCNC(=O)c1ccc(N(C)S(=O)(=O)c2ccccc2)cc1 | 36.1% (inactive)
CC(=O)c1cccc(NC(=O)Nc2ccc(C)cc2)c1 | 48.2% (inactive)
CN(C(=O)CSc1nc(C2CC2)nc2ccccc12)c1nc(-c2ccccc2)cs1 | 4.4% (inactive)
COCCCn1c(SCc2cccc(OC)c2)nc2cc(OC)c(OC)cc2c1=N | 7.8% (inactive)
O=C(COc1ccc(Cl)cc1)NCCC1=CCCCC1 | 14.4% (inactive)
Cc1ccccc1CSCCNC(=O)c1ccc(Cl)c(S(=O)(=O)N2CCOCC2)c1 | 83.4% (active)
O=C(CN1CCN(S(=O)(=O)c2ccc(Cl)s2)CC1)NCc1ccc(Cl)cc1 | -1.1% (inactive)
Cc1ccc(NC(=S)Nc2ncccc2C)c(C)c1 | 6.9% (inactive)
CC(=O)N(C)c1ccc(NC(=O)C(F)(F)F)cc1 | 3.7% (inactive)
O=C(Cc1cccc2ccccc12)Nc1ccc2oc(-c3ccccc3)nc2c1 | 50% (inactive)
Cc1nnsc1S(=O)(=O)Cc1ccccc1Cl | 4.8% (inactive)
Cc1onc(-c2c(Cl)cccc2Cl)c1C(=O)c1c[nH]c(C(=O)NC2CC2)c1 | 2% (inactive)
CCc1ccc(/C=N/NC(=O)c2ccc(OC3CCCC3)cc2)s1 | 95.6% (active)
Cc1cc(OC(=O)c2c(Cl)cccc2Cl)nc(C)n1 | -21.2% (inactive)

From PubChem BioAssay AID707 (Columbia University Molecular Screening Center, 2007)
